Measurements taken from PubChem BioAssay (NCI).
About 83,000 compounds went through this panel and 20% of them were active in at least one assay; those are over-represented in the sample as a whole.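 Step 1: grow cells in 96-well plates. Step 2: add test compound at a single concentration. Step 3: incubate 48 h. Step 4: record percent growth.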 The source made the active and inactive calls. Rule for the calls: active = growth percent below 10; inactive = the rest.

Tests used:
Experiment in all cases: NCI-60 one-dose screen, 48 h (100 = growth as untreated, 0 = no growth, -100 = all killed)
Settings in all cases: 10 µM unless noted
[1] = tested on: DU-145 prostate
[2] = tested on: K-562 leukemia
[3] = tested on: MALME-3M melanoma
[4] = tested on: MDA-MB-231 breast
[5] = tested on: RXF 393 renal
[6] = tested on: SF-268 CNS
[7] = tested on: SF-295 CNS
[8] = tested on: SF-539 CNS
[9] = tested on: UACC-257 melanoma
[10] = tested on: M14 melanoma
[11] = tested on: HCT-15 colon
[12] = tested on: HT29 colon
[13] = tested on: SNB-75 CNS
[14] = tested on: SNB-19 CNS
[15] = tested on: PC-3 prostate
[16] = tested on: SK-MEL-5 melanoma
[17] = tested on: UACC-62 melanoma
[18] = tested on: LOX IMVI melanoma
[19] = tested on: SK-MEL-28 melanoma
[20] = tested on: U251 CNS

Compound	growth [1]	growth [2]	growth [3]	growth [4]	growth [5]	growth [6]	growth [7]	growth [8]	growth [9]	growth [10]	growth [11]	growth [12]	growth [13]	growth [14]	growth [15]	growth [16]	growth [17]	growth [18]	growth [19]	growth [20]
COc1ccc(C2CC(n3nnnc3-c3ccccc3)=NN2)cc1 (stereo not drawn)	70.5% (inactive)	15.6% (inactive)	73.9% (inactive)	40.2% (inactive)	102% (inactive)	75.4% (inactive)	27.2% (inactive)	37.9% (inactive)	101% (inactive)	35.4% (inactive)	52.4% (inactive)	84.5% (inactive)	76.9% (inactive)	88.1% (inactive)	58.4% (inactive)	70.7% (inactive)	13.4% (inactive)	22% (inactive)	94.6% (inactive)	
Nc1c(Cl)cc([N+](=O)[O-])cc1Br	105% (inactive)	99.1% (inactive)	107% (inactive)	101% (inactive)	98.2% (inactive)	97.1% (inactive)	74% (inactive)	114% (inactive)	91.3% (inactive)	114% (inactive)	103% (inactive)	103% (inactive)	108% (inactive)	116% (inactive)	96.1% (inactive)		102% (inactive)	104% (inactive)	110% (inactive)	101% (inactive)
C=C(C)[C@@H]1CC[C@]2(C(=O)NCC(=O)OC)CC[C@]3(C)[C@H](CC[C@@H]4[C@@]5(C)Cc6c([nH]c7ccccc67)C(C)(C)[C@@H]5CC[C@]43C)[C@@H]12	83.8% (inactive)	44.9% (inactive)	93.9% (inactive)	82.2% (inactive)	76% (inactive)	74.7% (inactive)	76.7% (inactive)	85.1% (inactive)	75.7% (inactive)	89.5% (inactive)	81.9% (inactive)	60.8% (inactive)	114% (inactive)	82.5% (inactive)	49.1% (inactive)		76.6% (inactive)	70.7% (inactive)	95% (inactive)	58.9% (inactive)
O=C(CCN1CCCC1)Nc1ccc2c(Nc3ccccc3)c3ccccc3nc2c1	-28.5% (active)	0.263% (active)	-85.1% (active)	3.81% (active)	8.26% (active)	26.1% (inactive)	33.4% (inactive)	-62.5% (active)	-39.5% (active)	-77.4% (active)	-3.61% (active)	4.21% (active)	10.9% (inactive)	18.4% (inactive)		40.4% (inactive)	30.3% (inactive)	-55.3% (active)	62.3% (inactive)	0.528% (active)
CC1(C)CC[C@]2(C(=O)NCC#CCN3CCOCC3)CC[C@]3(C)C(=CC[C@@H]4[C@@]5(C)Cc6c([nH]c7ccccc67)C(C)(C)[C@@H]5CC[C@]43C)[C@@H]2C1	103% (inactive)	65.3% (inactive)	95% (inactive)	91.4% (inactive)	98.6% (inactive)	87.7% (inactive)	79.7% (inactive)	107% (inactive)	47.5% (inactive)	80.7% (inactive)	93.5% (inactive)	83.5% (inactive)	98.2% (inactive)	93.1% (inactive)		88.8% (inactive)	49.3% (inactive)	94.6% (inactive)	67.7% (inactive)	87.9% (inactive)
O=C(NNc1nc(Cl)nc(N2CCN(C(c3ccccc3)c3ccccc3)CC2)n1)c1ccccc1	46.6% (inactive)	-38.8% (active)	-14.4% (active)	-54.3% (active)	-47.1% (active)	63.1% (inactive)	92.3% (inactive)	-33% (active)	-1.56% (active)	10.5% (inactive)	-60.1% (active)	-78.9% (active)	-26.3% (active)	32.4% (inactive)	-46.9% (active)		3.38% (active)	-88.7% (active)	-6.33% (active)	27.3% (inactive)
c1ccc(-c2nn(-c3ccccc3)[n+](-c3ccccc3-c3ccccc3)n2)cc1	22.8% (inactive)	5.29% (active)	-31.7% (active)	35.5% (inactive)	10.1% (inactive)	22% (inactive)	3.4% (active)	22.9% (inactive)	9.82% (active)	23.2% (inactive)	101% (inactive)	5.29% (active)	29.7% (inactive)	27.9% (inactive)	2.58% (active)		26.4% (inactive)	12.5% (inactive)	48.7% (inactive)	15% (inactive)
COc1ccc(C(=O)/C=C/c2ccc(OCc3ccccc3)c(OC)c2)cc1OC	36.7% (inactive)	20.7% (inactive)	56.4% (inactive)	55.3% (inactive)	75.1% (inactive)	43.8% (inactive)	57.1% (inactive)	83.3% (inactive)	63.2% (inactive)	83.1% (inactive)	45.8% (inactive)	10.6% (inactive)	34.1% (inactive)	87.1% (inactive)		66.1% (inactive)	70.8% (inactive)	34.3% (inactive)		10.1% (inactive)
CCCCCCC/C=C/[C@H]1O[C@]2(O)C(=O)C=C3C[C@@H](O[C@@H]4O[C@H](CO)[C@@H](O)C(O)[C@@H]4O)C[C@@H]3[C@H]2C=C1C (stereo partly drawn)	20.6% (inactive)	-5.09% (active)	1.95% (active)	-8.64% (active)	-80.3% (active)	21.8% (inactive)	37.5% (inactive)	-43.7% (active)	-7.54% (active)	-23.6% (active)	-25% (active)	-12.2% (active)	48.4% (inactive)	13% (inactive)	-26.8% (active)		-52.4% (active)	-76.1% (active)	-26% (active)	-60.5% (active)
COc1ccc2nc(N=Nc3c(O)ccc4ccccc34)sc2c1	37.1% (inactive)	19.1% (inactive)	57.5% (inactive)	45.2% (inactive)	52.4% (inactive)	33.4% (inactive)	16.5% (inactive)	22.9% (inactive)	36.9% (inactive)	1.92% (active)	31.4% (inactive)	28.2% (inactive)	49.4% (inactive)	31.8% (inactive)		4.14% (active)	7.36% (active)	12.8% (inactive)	35.5% (inactive)	23.1% (inactive)
C=CCn1c(SCC(=O)Nc2ccc(C(=O)/C=C/c3cc(OC)c(OC)c(OC)c3)cc2)nnc1-c1cc(OC)c(OC)c(OC)c1	24.2% (inactive)	6.9% (active)	92.4% (inactive)	49.3% (inactive)	21.4% (inactive)	34.9% (inactive)	60.4% (inactive)	4.95% (active)	64.1% (inactive)	18.6% (inactive)	0.237% (active)	-34.8% (active)	37.2% (inactive)	40.6% (inactive)	49.9% (inactive)	31.7% (inactive)	33.7% (inactive)	5.43% (active)	66.9% (inactive)	
COc1cc2nc(-c3ccc(C(F)(F)F)cc3)cc(OCCN3CCC(O)CC3)c2cc1OC	58.8% (inactive)	61.3% (inactive)	83.6% (inactive)	49.1% (inactive)	61.2% (inactive)	70% (inactive)	80.4% (inactive)	76.8% (inactive)	92.3% (inactive)	25.2% (inactive)	53.8% (inactive)	47% (inactive)	58.1% (inactive)	89% (inactive)		68% (inactive)	84.5% (inactive)	-20.6% (active)	80.7% (inactive)	69.2% (inactive)
N#CC1=C(N)Oc2c(ccc3ccccc23)C1c1ccc([N+](=O)[O-])cc1 (stereo not drawn)	89.6% (inactive)	21.4% (inactive)	84.3% (inactive)	61.4% (inactive)	101% (inactive)	79.6% (inactive)	75.6% (inactive)	87.8% (inactive)	94.7% (inactive)	67.8% (inactive)	41.5% (inactive)	90.3% (inactive)	44.8% (inactive)	87.8% (inactive)		86% (inactive)	65.6% (inactive)	59.1% (inactive)	89.3% (inactive)	89.8% (inactive)
C#CCNC(=O)[C@H](Cc1ccccc1)NC(=O)[C@]12CC[C@@H](C(=C)C)[C@@H]1[C@H]1CC[C@@H]3[C@@]4(C)Cc5c([nH]c6ccccc56)C(C)(C)[C@@H]4CC[C@@]3(C)[C@]1(C)CC2	101% (inactive)	83.9% (inactive)	113% (inactive)	97.7% (inactive)	93.9% (inactive)	92.6% (inactive)	96.6% (inactive)	102% (inactive)	96.7% (inactive)	96.4% (inactive)	101% (inactive)	88.8% (inactive)	92.9% (inactive)	90.9% (inactive)	77.8% (inactive)	102% (inactive)	93.2% (inactive)	97.4% (inactive)	102% (inactive)	
CCc1c(Nc2ccc(C)cc2)nc(N)[nH]c1=O	111% (inactive)	94.7% (inactive)	98.6% (inactive)	94.7% (inactive)	109% (inactive)	102% (inactive)	98.3% (inactive)	101% (inactive)	102% (inactive)	100% (inactive)	103% (inactive)	100% (inactive)	87% (inactive)	98.9% (inactive)	95.4% (inactive)	102% (inactive)	87.2% (inactive)	105% (inactive)	101% (inactive)	
C=C1C(=O)O[C@H]2[C@H]1CC/C(CNC(=O)/C=C/c1ccc(Br)cc1)=C\CC[C@@]1(C)O[C@@H]21	-98.7% (active)	0.48% (active)	-78% (active)	-80.6% (active)	-89.2% (active)	-29.4% (active)	49.6% (inactive)	-91.7% (active)	-40.5% (active)	-72.4% (active)	-64.2% (active)	-74.5% (active)	48.9% (inactive)	15.9% (inactive)	-55.2% (active)	28.7% (inactive)	-93.5% (active)	-95.2% (active)	-66.1% (active)	
